Activity calls are given as the source filed them. Calls come from the whole dose curve; as a rule, active = well fitted activation curve with a large enough effect in the repeat runs; inconclusive = weak or mixed curves; inactive = flat fitted curve, though single readings scatter.
% is set by controls: 0 for no effect and ±100 for the full control effect.

The assay can be described thus: A CellTox Green Cytotoxicity Assay to monitor cytotoxicity in HEK293 cells - 0 hour (AID 1224869). Note: nearly all actives have a fitted effect of over 50% in size. Particulars: CellTox Green fluorescence; series mostly up to 76.8 µM. From the text:
National Center for Advancing Translational Sciences [NCATS]
NIH Chemical Genomics Center [NCGC]
U.S. Environmental Protection Agency [EPA]
National Institutes of Environmental Health Sciences [NIEHS]
National Toxicology Program [NTP]
Cell-based models are critical for drug discovery. Determining the natural cytotoxic effects resulting from test compounds is an essential research activity. A CellTox Green Cytotoxicity Assay to monitor cytotoxicity in real time of continues cell culture during 40 hours of the compound treatment was used to screen Tox21 10K library compounds in Hek293 cells. CellTox Green Cytotoxicity Assay is a nonlytic, homogeneous, biofluorescent method to measure cytotoxicity in cell culture after experimental manipulation. The assay system uses a proprietary asymmetric cyanine dye that is excluded from viable cells but preferentially stains the dead cell's DNA. […] Viable cells produce no appreciable increases in fluorescence. Therefore, the fluorescence signal produced by the binding interaction with dead cell DNA is proportional to cytotoxicity.
The mixture of Hek293 cell suspension and reagents were dispensed at 600cells/6 ul/well in 1536-well tissue culture treated black solid bottom plates using a Multidrop dispenser. After the assay plates were incubated at a 37 C/5% CO2 incubator for 5 hours, 23 nL of compounds dissolved in DMSO, positive and negative controls was transferred to the assay plate by a pintool work station. The plates were incubated at 37 C for 40 hours. The fluorescence intensity were measured at 0h, 8h, 16h, 24h, 32h and 40h time points using ViewLux plate reader during compound treatment.
In the case of `Cc1cc(NC(=O)C2=C(O)c3ccccc3S(=O)(=O)N2C)no1`, the call was inactive. On to `C=CCCCCCCCCCCCC`, for which the compound was classed as inactive. The same measure, in the same setting: then `CCO[Si](CCCS)(OCC)OCC`, with “inactive”. `BrCc1cccc(Oc2ccccc2)c1`: the result was inactive. The same measure, in the same setting: then `Nc1nnc(-c2cccc(Cl)c2Cl)c(N)n1`, with “inactive”; and `O=C(CS(=O)Cc1ccco1)NC/C=C\COc1cc(CN2CCCCC2)ccn1` (stereo not given), with “inactive”; and `CC(=O)Nc1ccc(S(=O)(=O)Cl)cc1`, with “inactive”. On the same count and under the same terms, then `CC(C)C(=O)OCCc1ccccc1`, with “inactive”. The same measure, in the same setting: then `CCCCOC(=O)c1ccccc1`, with “inactive”.

Turning to `O=C(Nc1ccc(Cl)c(Cl)c1)C1CC1`, the result was inactive. On the same count and under the same terms, then `COc1ccc(-c2cc(=O)c3c(O)cc(O[C@@H]4O[C@H](CO[C@@H]5O[C@@H](C)[C@H](O)[C@@H](O)[C@H]5O)[C@@H](O)[C@H](O)[C@H]4O)cc3o2)cc1O`, with “inactive”; and `CC(N)C(=O)OC(C)(C)Cc1ccc(Cl)cc1` (stereo not given), with “inactive”; and `C=C(C)C(=O)OCC(C)(C)COC(=O)C(=C)C`, with “inactive”. On the same count and under the same terms, the value for `COc1ccc(S(=O)(=O)N2c3ccc(Cl)cc3[C@@](O)(c3ccccc3Cl)[C@H]2C(=O)N2CCC[C@@H]2C(N)=O)cc1OC` was “inactive”; that for `O=C1c2ccccc2C(=O)C1c1ccccc1` was “inactive”; that for `CC(C)C[C@H](NC(=O)CNC(=O)[C@H](Cc1ccc(O)cc1)NC(=O)[C@H](CO)NC(=O)[C@H](Cc1c[nH]c2ccccc12)NC(=O)[C@H](Cc1cnc[nH]1)NC(=O)[C@@H]1CCC(=O)N1)C(=O)N[C@@H](CCCN=C(N)N)C(=O)N1CCC[C@H]1C(=O)NCC(N)=O` (stereo in doubt) was “inactive”. Still for that read-out and setting: the value for `CCCCCCOc1ccccc1C(N)=O` was “inactive”; that for `Nc1ccc2cc(S(=O)(=O)O)cc(O)c2c1` was “inactive”. On to `Nc1ccc([N+](=O)[O-])c(N)c1`, for which the call was inactive.

With `CCCCCCCCCC(C)=O`, the call was inactive. On the same count and under the same terms, the value for `CC(C)NCC(O)COc1cccc2[nH]ccc12` (stereo not given) was “inactive”; that for `O=C(NCC(O)CO)c1c(I)c(C(=O)NCC(O)CO)c(I)c(N(CCO)C(=O)CO)c1I` (stereo not given) was “inactive”; that for `O=S(=O)(O)c1cc(O)c2ccc(Nc3ccccc3)cc2c1` was “inactive”.

As to `CNC(=O)[C@H]1O[C@@H](n2cnc3c(NCc4cc(Cl)ccc4OCc4cc(C)no4)ncnc32)[C@H](O)[C@@H]1N`, the call was inactive.

As to `Cc1ccc2c(c1)OCC(=O)CO2`, the result was inactive.

On to `C=C(C)C(=O)OCCNC(C)(C)C`, for which the compound was called inactive. The same measure, in the same setting: then `CNS(=O)(=O)CCc1ccc2[nH]cc(C3CCN(C)CC3)c2c1`, with “inactive”; and `CC(=C(CCOC(=O)C(C)C)SSC(CCOC(=O)C(C)C)=C(C)N(C=O)Cc1cnc(C)nc1N)N(C=O)Cc1cnc(C)nc1N`, with “inactive”; and `c1ccc2nccnc2c1`, with “inactive”.

Regarding `Cc1cccc(C)c1OCC(C)N` (stereo not given), the compound was classed as inactive. Same read-out and setting: the value for `CC(C)C(=O)OCc1cccc(OC(=O)[C@@H]2N3C(=O)[C@@H](NC(=O)Cc4ccccc4)[C@H]3SC2(C)C)c1` was “inactive”; that for `O=S(=O)(O)CCN1CCN(CCO)CC1` was “inactive”. The same measure, in the same setting: the value for `O=C(CCNNC(=O)c1ccncc1)NCc1ccccc1` was “inactive”; that for `CC1(C)S[C@@H]2[C@H](N=CN3CCCCCC3)C(=O)N2[C@H]1C(=O)O` was “inactive”; that for `O=C1c2ccccc2C(=O)c2cc(S(=O)(=O)O)ccc21` was “inactive”. `Cc1nc2n(c(=O)c1CCN1CCC(c3noc4cc(F)ccc34)CC1)CCC[C@H]2O`: the cytotoxicity is 0.136% [at 15.8 µM] (inactive). Turning to `NC(CO)C(=O)NNCc1ccc(O)c(O)c1O` (stereo not given), the compound was called inactive.

For the compound `CCn1ccc(NS(=O)(=O)c2ccc(N)cc2)nc1=O`, the compound was classed as inactive. Same read-out and setting: the value for `C[C@H](N)[C@H](O)c1cccc(O)c1` was “inactive”; that for `C[C@@H]1O[C@@H](O[C@@H]2[C@@H](O)[C@H](OCCc3ccc(O)c(O)c3)O[C@H](CO[C@@H]3O[C@H](CO)[C@@H](O)[C@H](O)[C@H]3O)[C@H]2OC(=O)/C=C/c2ccc(O)c(O)c2)[C@H](O)[C@H](O)[C@H]1O` was “inactive”.

(Values after PubChem BioAssay (Tox21).)
